Source: PubChem BioAssay AID449762 (Southern Research Specialized Biocontainment Screening …, 2010)
Screen size: about 330,000 compounds; about 1,900 (0.58%) were called active. Roughly 4% stayed inconclusive and do not appear here. Only a sample is shown. Entries with a potency or affinity are not part of this list. Unmarked numbers belong to inactive results. No stated cut-off is given here; in the data, inconclusive means inhibition above about 70% without an active follow-up result; inactive means below that.

Test: M. tuberculosis growth inhibition, HTS (AID 449762);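 further: bacterial growth assessed after seven days of incubation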
Settings: M. tuberculosis H37Rv growth inhibition, 7H9 media; at 25 µM; hits give high values

| Compound | inhibition [%] |
| --- | --- |
| CCc1ccccc1N(CC(=O)NC1CCCCC1)C(=O)CNC(=O)c1ccco1 | 2.96 |
| O=C(NCc1ccco1)C1CCCN(c2ncnc3c2nc2n3CCCCC2)C1 (stereo unspecified) | 1.1 |
| O=C(O)C1CCN(S(=O)(=O)c2cccc3nsnc23)CC1 | 0.03 |
| Cc1c(C(=O)NC(=S)NCC(C)C)oc2ccccc12 | -6.41 |
| COc1ccccc1C1c2ccc3ccccc3c2Oc2ncn(CCCO)c(=N)c21 (stereo unspecified) | 5.41 |
| COc1ccc(C2c3ccc4ccccc4c3Oc3ncn(CCO)c(=N)c32)cc1OC (stereo unspecified) | 6.98 |
| Cc1c(Br)c([N+](=O)[O-])nn1CC(=O)c1ccccc1 | -1.84 |
| COC(=O)Cn1c(C)nc([N+](=O)[O-])c1Br | 0.3 |
| Cc1ccc(S(=O)(=O)NC(Cc2ccc(Cl)cc2)C(=O)O)cc1 (stereo unspecified) | 4.83 |
| COc1ccccc1-c1c(C)oc2c(CN3CCOCC3)c(O)ccc2c1=O | 0.75 |
| COc1cc(C(=O)N/N=C/c2ccsc2C)cc(OC)c1OC | 17.9 |
| COc1ccc(Br)cc1/C=N/NC(=O)c1cc(OC)c(OC)c(OC)c1 | -3.85 |
| Cc1ccc(CCNC(=O)C2CCN(S(=O)(=O)c3ccc4nc5c(c(C(=O)O)c4c3)CCCC5)CC2)cc1 | -1.27 |
| Cc1nc2ncnn2c(Nc2ccc3c(c2)OCCO3)c1C | 6.9 |
| COc1ccc(NC(=O)COC(=O)CCC2CCCCC2)cc1 | 8.09 |
| O=C(C1=COCCO1)N1CCN(c2nc3ccc([N+](=O)[O-])cc3s2)CC1 | 1.78 |
| COc1ccc(Cl)c2sc(N3CCN(C(=O)C4=COCCO4)CC3)nc12 | 35.6 |
| COc1ccc(NC(=O)COC(=O)/C=C/c2ccccc2[N+](=O)[O-])cc1OC | 0.41 |
| Cc1sc2ncn(CC(=O)N3CCN(c4ccccn4)CC3)c(=O)c2c1S(=O)(=O)N1CCCCC1 | -2.75 |
| FC(F)(F)c1ccc2c(c1)N(CCCN1CCN(CCCl)CC1)c1ccccc1S2 | 4.41 |
| CN1CCN(CCCN2c3ccccc3Sc3ccc(S(=O)(=O)N(C)C)cc32)CC1 | 7.63 |
| CS(=O)(=O)c1ccc(Cl)c(NC(=O)C2CC(=O)N(Cc3ccco3)C2)c1 (stereo unspecified) | 3.6 |
| S=C(NC1CCCC1)N1CCN(c2ccccn2)CC1 | -3.07 |

| Compound | inhibition [%] |
| --- | --- |
| CC1=NN(C(=O)c2ccc(Cl)cc2)C(O)(c2ccccc2)C1 (stereo unspecified) | 28 |
| CC1=NN(C(=O)c2ccccc2)C(O)(c2ccc(Br)cc2)C1 (stereo unspecified) | -3.64 |
| Cc1cccc(NC(=O)CNC(=O)c2sc3ccccc3c2Cl)n1 | -2.76 |
| COc1ccc([C@@H]2CC=C(C(=O)O)[C@H](c3ccc(C(C)(C)C)cc3)N2S(=O)(=O)c2ccc(C)cc2)cc1OC | 4.96 |
| CCS(=O)(=O)c1ccc2c(c1)N(S(C)(=O)=O)CC(C(=O)NC1CC1)O2 (stereo unspecified) | 0.09 |
| On1c(-c2ccccc2)nc2ccccc21 | 9.54 |
| O=C(O)Cn1c(=O)c(-c2ccccc2)nc2ccccc21 | -12.6 |
| N#Cc1ccccc1S(=O)(=O)N1CCN(CC(O)COc2ccccc2F)CC1 (stereo unspecified) | 3.84 |
| N=C1C(c2ccccc2)=C(O)CN1c1cccc2ccccc12 | -2.85 |
| CCOc1ccc(/C=C2\SC(=S)N(N3C(=O)C4CC4C3=O)C2=O)cc1 (stereo unspecified) | -8.07 |
| CCc1ccc(NC(=S)Nc2ccc3cn[nH]c3c2)cc1 | 32 |
| CCNC(=S)Nc1ccc2cn[nH]c2c1 | -5.21 |
| CCCCn1cnc2c(oc3ccccc32)c1=O | -0.57 |
| Nc1nn(S(=O)(=O)c2ccccc2)cc1-c1cccc([N+](=O)[O-])c1 | 1.89 |
| CN(C)[C@@H]1C(=O)C(C(N)=O)=C(O)[C@@]2(O)C(=O)C3=C(O)c4c(O)ccc(Cl)c4[C@@](C)(O)[C@H]3C[C@@H]12 | 5.01 |
| CCOc1ccc(NC(=O)CCC(=O)Oc2ccc(C)cc2)cc1 | -3.3 |
| O=C(COC(=O)Cc1ccsc1)Nc1ccccc1 | -4.1 |
| C=CCNC(=S)NNC(=O)c1csc(CC)c1 | -5.45 |
| Cc1ccc(NC(=O)C(C)N=C2NS(=O)(=O)c3ccccc32)cc1F (stereo unspecified) | 11 |
| CC(=O)N1CCN(c2ccc([N+](=O)[O-])c(-n3nc(C)cc3C)c2)CC1 | 1.6 |
| CC(=O)N1CCN(c2ccc([N+](=O)[O-])cc2)CC1 | -5.3 |
| CCOc1ccccc1OCC(=O)OCC(=O)c1c(N)n(CC(C)C)c(=O)n(C)c1=O | 0.88 |
| CC(=O)OCC(=O)C1CCC2C3CC=C4CC(O)CCC4(C)C3CCC12C (stereo unspecified) | -10.9 |

| Compound | inhibition [%] |
| --- | --- |
| CN(Cc1cccc(Cl)c1Cl)C(=O)c1cccc(S(=O)(=O)N2CCN(Cc3ccccc3)CC2)c1 | -12.3 |
| COc1cc(-c2c(C#N)c(=O)[nH]c3c2c(C)nn3-c2ccccc2)ccc1O | 51.3 |
| Cc1nn(-c2ccc(F)cc2)c2nc(N)c(C#N)c(-c3ccc(O)c(O)c3)c12 | 1.53 |
| O=C1c2ccc([N+](=O)[O-])cc2S(=O)(=O)N1Cc1ccccc1 | -6.93 |
| CCc1noc(C)c1C(=O)Nc1nc(-c2cc(C)ccc2C)c(C)s1 | -0.88 |
| CCc1noc(C)c1C(=O)Nc1nc2ccc(F)cc2s1 | 68.5 |
| CC(=NCc1ccc2c(c1)OCO2)c1c(O)[nH]c(=O)[nH]c1=O | -12.3 |
| CC(=NCc1cccnc1)C1=C(O)c2ccccc2C1=O | -1.08 |
| CCn1c(=O)c2cc(C(=O)NCCC(C)C)sc2c2ccccc21 | 9.29 |
| O=C(Cn1nnc2ccccc21)c1cccc([N+](=O)[O-])c1 | -4.83 |
| CN(C(=O)c1ccc(-c2ccccc2)cc1)C1CCCCC1 | 53.6 |
| CCOc1ccc(NS(=O)(=O)c2ccc(C(=O)N(C)CC(=O)Nc3ccc(C)cc3)cc2)cc1 | 56.7 |
| CCCSc1ccc(-c2nn(-c3ccccc3)cc2/C=C(/C#N)C(=O)NCCCOC)cc1 | -1.57 |
| CCSc1ccc(-c2nn(-c3ccccc3)cc2/C=C(/C#N)C(=O)NCCCOC)cc1 | 6.88 |
| O=C(N/N=C(\CC(=O)c1cccs1)C(F)(F)F)c1cccnc1 | -1.08 |
| O=C(N/N=C(/CC(=O)c1cccs1)C(F)(F)F)c1ccc(O)cc1 | 33.1 |
| CC(C)Nc1nc(NC(C)C)nc(OCCOC(=O)c2ccccc2)n1 | 2.84 |
| CCOC(=O)[C@@H]1[C@H]2COc3cc(OC)ccc3[C@H]2N2C(=O)N(c3ccc(C(F)(F)F)cc3)C(=O)[C@@]12C | 6.64 |
| CCOC(=O)[C@@H]1[C@H]2COc3cc(OC)ccc3[C@@H]2N2C(=O)N(c3ccc(C(F)(F)F)cc3)C(=O)[C@]12C | 1.49 |
| O=C(CC1SC(=O)N(c2ccccc2)C1=O)Nc1ccc(Cl)cc1 (stereo unspecified) | -2.72 |
| O=C(N/N=C1\CCCc2ccccc21)c1cccc(Br)c1 | 17.8 |
| O=C(NN=C1CCCC1)c1cccc(Br)c1 | 8.38 |
| O=C(Nc1ccc(Nc2ccccc2)cc1)C1CC1 | 0.68 |

| Compound | inhibition [%] |
| --- | --- |
| O=C(Nc1ccc(N2CCOCC2)cc1)C1CC1 | -20.2 |
| CC(C)(C)c1ccc(OCCC(=O)NNC(=O)c2ccccc2)cc1 | -10.6 |
| O=C(COc1ccc([N+](=O)[O-])cc1)N(Cc1cccs1)C1CCS(=O)(=O)C1 (stereo unspecified) | -4.33 |
| COc1ccccc1N1CCN(S(=O)(=O)CCNC(=O)CC2CCCCC2)CC1 | -4.01 |
| COCCNC(=O)C(c1ccc(C)cc1)N(C(=O)C(=O)NC1CCCC1)c1ccc2c(c1)OCCO2 (stereo unspecified) | 0.7 |
| COCCNC(=S)N/N=C(\C)c1ccc(OC(F)F)cc1 | 2.04 |
| COCCNC(=S)N/N=C(\C)c1ccc(O)cc1 | -0.19 |
| O=C(Nc1ccccc1-c1nc2ccccc2[nH]1)c1sc2ccccc2c1Cl | 8.98 |
| CCN1CCN(Cc2ccc(NC(=O)c3ccc(C)c(NC(=O)c4ccc5n[nH]nc5c4)c3)cc2C(F)(F)F)CC1 | 4.3 |
| CCN1CCN(Cc2ccc(NC(=O)c3ccc(C)c(NC(=O)c4ccnnc4)c3)cc2C(F)(F)F)CC1 | -1.41 |
| COC(=O)c1cc(NC(=O)Cc2ccc(OC)cc2)cc(C(=O)OC)c1 | -3.89 |
| CC1CCC(NC(=O)COC(=O)C2=NN(c3ccccc3)C(=O)CC2)CC1 (stereo unspecified) | 1.24 |
| COc1cccc2cc(C(=O)Nc3ccc(S(=O)(=O)NCC4CCCO4)cc3)c(=O)oc12 (stereo unspecified) | 1.32 |
| Cc1ccccc1C(=O)/C(C#N)=N/Nc1c(C)n(C)n(-c2ccccc2)c1=O | -1.13 |
| O=C(/C=C/c1c(F)cccc1Cl)Nc1ccncc1 | 9.18 |
| O=C(Nc1ccc(OC(F)(F)F)cc1)c1ccc2nc[nH]c2c1 | 41.2 |
| O=C(Nc1ccc(OC(F)(F)F)cc1)c1ccc2nccnc2c1 | 66.2 |
| S=C(NCCC(c1ccccc1)c1ccccc1)Nc1ccc(Cl)cc1 | 1.85 |
| O=c1cc(N2CCOCC2)cnn1-c1ccccc1 | 14.3 |
| O=S(=O)(Nc1ccccc1)c1ccc(S(=O)(=O)N2CCCC2)cc1 | -1.05 |
| Nc1ncc([N+](=O)[O-])s1 | -0.165 |
| O=[N+]([O-])c1cc(-c2ncccn2)cs1 | 0.84 |
